The structures appear in SMILES notation. Records with an inconclusive call do not appear. The source made the active and inactive calls. Calls come from the whole dose curve; as a rule, active = well fitted cell-killing curve with a large enough effect; inconclusive = small, poorly fitted or top-dose-only effect, or effect the other way; inactive = no such curve, though single readings can be large or run the other way.
Potency is the fitted concentration of half-maximal effect.

The first assay in a line: Quantitative High-Throughput drug screen in 47 multiple myeloma cell lines against the NCATS MIPE library collection: KMS34_JCRB cell viability assay (AID 1918985). Note: nearly all actives have a fitted effect of over 40% in size. The following applies: KMS34 myeloma viability, CellTiter-Glo ATP luminescence, 48 h; series mostly up to 45.8 µM. The gist of the method: (§1)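 Inhibition of viability over 48 h was scored by ATP content (CellTiter-Glo) in 500-cell wells. Zero and full viability were defined by media-only and DMSO-only wells.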
In the case of `Cn1cc(C[C@@H](N)C(=O)O)c2ccccc21`, the Potency is 4.57 µM (active).
On the same count and under the same terms, as for `NC(=O)c1ncn([C@@H]2O[C@H](CO)[C@@H](O)[C@@H]2O)c1O`, the entry is “inactive”; as for `COc1cc2c(cc1O)CCC1C2CC[C@@]2(C)C1CC[C@@H]2O` (some centres undefined), 2.09 µM (active); as for `Nc1nc2c(c(=O)[nH]1)N(C=O)[C@H](CNc1ccc(C(=O)N[C@@H](CCC(=O)O)C(=O)O)cc1)CN2`, “inactive”.
Regarding `CCn1c(=O)c2c(nc(C=Cc3ccc(OC)c(OC)c3)n2C)n(CC)c1=O`, the Potency result is “inactive”.
For the compound `CC(C)(O)CC[C@@H](O)[C@](C)(O)[C@H]1CC[C@@]2(O)C3=CC(=O)[C@@H]4C[C@@H](O)[C@@H](O)C[C@]4(C)[C@@H]3CC[C@]12C`, the Potency result was “inactive”.
Turning to `NC(=O)c1ncn([C@@H]2O[C@H](CO)[C@@H](O)[C@@H]2O)c1N`, the Potency result is “inactive”.
Same read-out and setting: as for `C[C@@H](Cc1cc2c(c(C(N)=O)c1)N(CCCO)CC2)NCCOc1ccccc1OCC(F)(F)F`, the entry is “inactive”; as for `C[C@H](NC(=O)[C@@H](O)c1cc(F)cc(F)c1)C(=O)N[C@@H]1C(=O)N(C)c2ccccc2-c2ccccc21`, “inactive”; as for `O=C(CN1C(=O)C2(CCCC2)NC[C@H]1c1cc(F)cc(F)c1)Nc1ccc2c(c1)C[C@@]1(C2)C(=O)Nc2ncccc21`, “inactive”.
The same measure, in the same setting: as for `CCCCCCCN(CC)CCCC(O)c1ccc(NS(C)(=O)=O)cc1` (centres undefined), the entry is “inactive”; as for `C[C@H](O)[C@@H]1C(=O)N2C(C(=O)O)=C(S[C@@H]3CN[C@H](CNS(N)(=O)=O)C3)[C@@H](C)[C@@H]12`, “inactive”.

The next assay in a line: Quantitative High-Throughput drug screen in 47 multiple myeloma cell lines against the NCATS MIPE library collection: OCIMY7_PLB cell viability assay (AID 1918987). Note: nearly all actives have a fitted effect of over 65% in size. To be noted: OCI-MY7 myeloma viability, CellTiter-Glo ATP, 48 h; viability (% of DMSO): at 45.8 µM (top of the series). In short, it runs like this: as §1
In general terms: ATP-based viability assays read luminescence as a measure of living cells.
As for `C=CC(=O)Nc1cc(NC(=O)c2ccc(C)c(NC(=O)c3ccno3)c2)cc(C(F)(F)F)c1`, the Potency is 16.6 µM (active).
On the same count and under the same terms, as for `COc1cc2c(cc1O)CCC1C2CC[C@@]2(C)C1CC[C@@H]2O` (some centres undefined), the figure is 0.469 µM (active); as for `COc1cc2ncnc(Nc3cccc(Br)c3)c2cc1OC`, 0.0372 µM (active).
Same read-out and setting: as for `COc1cc(C(=O)NC2CCN(C)CC2)ccc1Nc1ncc2c(n1)N(C1CCCC1)CCC(=O)N2C(C)C`, the figure is 14.8 µM (active); as for `C#C[C@]1(O)CC[C@@H]2[C@@H]3CCc4cc(O)ccc4[C@H]3CC[C@@]21C`, 3.72 µM (active); as for `N#Cc1c(C2CCNCC2)cc(-c2c(O)cccc2OCC2CC2)nc1N`, 2.35 µM (active).
As for `CCc1cc(C(C)=NOCc2ccc(C3CCCCC3)c(C(F)(F)F)c2)ccc1CN1CC(C(=O)O)C1`, the Potency is 16.6 µM (active).
As for `Cc1onc(-c2ccccc2)c1C(=O)N[C@@H]1C(=O)N2[C@@H](C(=O)O)C(C)(C)S[C@@H]12`, the Potency entry was “inactive”.
Still for that read-out and setting: as for `COC(=O)C1C2CC3c4[nH]c5cc(OC)ccc5c4CCN3CC2CC(OC(=O)c2cc(OC)c(OC)c(OC)c2)C1OC` (centres undefined), the figure is 16.6 µM (active); as for `CC(O)(C#Cc1ccc2c(c1)N(c1nc(N)ncc1Cl)CC2)c1nccs1` (centres undefined), 2.64 µM (active).
For `O=C(O)c1ccc(Nc2ncc3c(n2)-c2ccc(Cl)cc2C(c2c(F)cccc2F)=NC3)cc1`, the Potency was 0.209 µM (active).
Still for that read-out and setting: as for `CN1CCCN(C(=O)c2cccc(-c3ccc(C=C4C(=O)Nc5ccc(Cl)cc54)o3)c2)CC1`, the figure is 10.5 µM (active); as for `CC(C)(O)CC[C@@H](O)[C@](C)(O)[C@H]1CC[C@@]2(O)C3=CC(=O)[C@@H]4C[C@@H](O)[C@@H](O)C[C@]4(C)[C@@H]3CC[C@]12C`, “inactive”.
Still for that read-out and setting: as for `COc1cc(CCc2cc(NC(=O)c3ccc(N4C[C@@H](C)N[C@@H](C)C4)cc3)n[nH]2)cc(OC)c1`, the figure is 18.7 µM (active); as for `C[C@]12CC[C@@H]3c4ccc(O)cc4CC[C@H]3[C@H]1CC[C@H]2O`, 5.9 µM (active).
The same measure, in the same setting: in the case of `N=c1ccn2c(n1)O[C@H]1[C@@H](O)[C@@H](CO)O[C@H]12` it was 0.332 µM (active); in that of `N[C@H]1CN(c2c(F)cc3c(=O)c(C(=O)O)cn(C4C[C@@H]4F)c3c2Cl)CC12CC2` (some centres undefined), “inactive”.
Regarding `NS(=O)(=O)OC[C@@H]1C[C@@H](n2ccc3c(N[C@H]4CCc5ccccc54)ncnc32)C[C@H]1O`, the Potency is 0.743 µM (active).
Turning to `Cn1cc(C=CC(=O)c2cccc(F)c2)cc1C=CC(=O)NO`, the Potency is 11.8 µM (active).
`O=C(Nc1nnc(-c2ccco2)o1)c1cc(-c2ccccc2)nc2ccccc12`: the Potency is 16.6 µM (active).
The same measure, in the same setting: in the case of `c1ccc2c(Oc3nc(Nc4ccc(N5CCOCC5)cc4)c4ncn(C5CCCCC5)c4n3)cccc2c1` it was 14.8 µM (active).

A further assay in a line: Quantitative High-Throughput drug screen in 47 multiple myeloma cell lines against the NCATS MIPE library collection: OCIMY5_PLB cell viability assay (AID 1918988). Note: nearly all actives have a fitted effect of over 65% in size. The following applies: OCI-MY5 myeloma viability, ATP luminescence, 48 h; series mostly up to 45.8 µM. The gist of the method:
as §1
As to `C=CC(=O)Nc1cc(NC(=O)c2ccc(C)c(NC(=O)c3ccno3)c2)cc(C(F)(F)F)c1`, the Potency is 18.7 µM (active).
On the same count and under the same terms, in the case of `Cn1cc(C[C@@H](N)C(=O)O)c2ccccc21` it was “inactive”; in that of `CC(C(C)N1CC(=O)NC(=O)C1)N1CC(=O)NC(=O)C1` (centres undefined), 0.469 µM (active); in that of `Cc1[nH]c(C=C2C(=O)Nc3ccccc32)c(C)c1CCC(=O)O`, 18.7 µM (active).
On the same count and under the same terms, in the case of `COc1cc2c(cc1O)CCC1C2CC[C@@]2(C)C1CC[C@@H]2O` (some centres undefined) it was 1.18 µM (active); in that of `COc1cc2ncnc(Nc3cccc(Br)c3)c2cc1OC`, 0.0118 µM (active).
`COc1cc(C(=O)NC2CCN(C)CC2)ccc1Nc1ncc2c(n1)N(C1CCCC1)CCC(=O)N2C(C)C`: the Potency was 18.7 µM (active).
The same measure, in the same setting: in the case of `C#C[C@]1(O)CC[C@@H]2[C@@H]3CCc4cc(O)ccc4[C@H]3CC[C@@]21C` it was 7.43 µM (active).
Same read-out and setting: as for `N#Cc1c(C2CCNCC2)cc(-c2c(O)cccc2OCC2CC2)nc1N`, the figure is 14.8 µM (active).
Take `Nc1nc2c(c(=O)[nH]1)N(C=O)[C@H](CNc1ccc(C(=O)N[C@@H](CCC(=O)O)C(=O)O)cc1)CN2`: the Potency result is “inactive”.
Same read-out and setting: as for `Cc1onc(-c2ccccc2)c1C(=O)N[C@@H]1C(=O)N2[C@@H](C(=O)O)C(C)(C)S[C@@H]12`, the entry is “inactive”; as for `COC(=O)C1C2CC3c4[nH]c5cc(OC)ccc5c4CCN3CC2CC(OC(=O)c2cc(OC)c(OC)c(OC)c2)C1OC` (centres undefined), 16.6 µM (active).
On the same count and under the same terms, in the case of `CC(O)(C#Cc1ccc2c(c1)N(c1nc(N)ncc1Cl)CC2)c1nccs1` (centres undefined) it was 20.9 µM (active); in that of `O=C(O)c1ccc(Nc2ncc3c(n2)-c2ccc(Cl)cc2C(c2c(F)cccc2F)=NC3)cc1`, 0.332 µM (active).
As for `CN1CCCN(C(=O)c2cccc(-c3ccc(C=C4C(=O)Nc5ccc(Cl)cc54)o3)c2)CC1`, the Potency was 9.35 µM (active).
The same measure, in the same setting: as for `CC(C)(O)CC[C@@H](O)[C@](C)(O)[C@H]1CC[C@@]2(O)C3=CC(=O)[C@@H]4C[C@@H](O)[C@@H](O)C[C@]4(C)[C@@H]3CC[C@]12C`, the entry is “inactive”; as for `CC(=O)C1=C(O)C=C2Oc3c(C(C)=O)c(O)c(C)c(O)c3C2(C)C1=O` (centres undefined), 0.0012 µM (active); as for `COc1cc(CCc2cc(NC(=O)c3ccc(N4C[C@@H](C)N[C@@H](C)C4)cc3)n[nH]2)cc(OC)c1`, 16.6 µM (active).
On the same count and under the same terms, as for `C[C@]12CC[C@@H]3c4ccc(O)cc4CC[C@H]3[C@H]1CC[C@H]2O`, the figure is 9.35 µM (active); as for `FC(F)(F)c1ccc(Nc2nc3ccc(Oc4ccnc(-c5ncc(C(F)(F)F)[nH]5)c4)cc3[nH]2)cc1`, 16.6 µM (active).
Regarding `O=C(CN1C(=O)C2(CCCC2)NC[C@H]1c1cc(F)cc(F)c1)Nc1ccc2c(c1)C[C@@]1(C2)C(=O)Nc2ncccc21`, the Potency entry was “inactive”.
For `N[C@H]1CN(c2c(F)cc3c(=O)c(C(=O)O)cn(C4C[C@@H]4F)c3c2Cl)CC12CC2` (some centres undefined), the Potency was 20.9 µM (active).
As to `NS(=O)(=O)OC[C@@H]1C[C@@H](n2ccc3c(N[C@H]4CCc5ccccc54)ncnc32)C[C@H]1O`, the Potency is 16.6 µM (active).
Regarding `Cn1cc(C=CC(=O)c2cccc(F)c2)cc1C=CC(=O)NO`, the Potency was 14.8 µM (active).
Take `O=C(Nc1nnc(-c2ccco2)o1)c1cc(-c2ccccc2)nc2ccccc12`: the Potency is 18.7 µM (active).
Consider `c1ccc2c(Oc3nc(Nc4ccc(N5CCOCC5)cc4)c4ncn(C5CCCCC5)c4n3)cccc2c1`, for which the Potency was 18.7 µM (active).

Values taken from PubChem BioAssay (NCATS).
